Data on six compounds can be found in PubChem BioAssay.

Each structure is given as a SMILES string.

In this experiment the test system is Sonic hedgehog protein (Shh). The experiment is described as follows: small-molecule binders of Shh protein, primary screen, biochemical, small-molecule microarray, 635/667 nm fluorescence (AID 1151).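 Further: Shh protein binding to compounds spotted on small-molecule microarray slides; score combines spot fluorescence intensity with signal-to-noise across triplicate slides.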 Particulars: small-molecule microarray binding, 635 nm fluorescence; higher = more signal.
The compound `CO[C@H]1COC(=O)[C@@H](C)COC(=O)[C@H](COCc2ccccc2)NC(=O)CC=C[C@H]1C` showed a composite z-score of 1.88. `COc1cccc([C@H]2Oc3ccc(OC)cc3C(=NO[C@@H]3O[C@H](COC(C)=O)[C@@H](OC(C)=O)[C@H](OC(C)=O)[C@H]3OC(C)=O)[C@@H]2O)c1` showed a composite z-score of 0.149. The same measure for `CCOC(=O)[C@H](CC(C)C)NC(=O)CCC1CC(OC(=O)NCc2ccc3c(c2)OCO3)CC2(CCCC(COC(=O)NCc3cccc(C(F)(F)F)c3)O2)O1` (stereo partly specified): 0.387; for `CCN1C(=O)[C@H]2[C@H]3[C@H](O)[C@H](O)CC(=NOCC(C)C)[C@@H]3CC[C@H]2C1=O`: 1.31. In turn, `COC(=O)[C@H](C)NC(=O)CCC1CC(OC(=O)NCCc2ccc(F)cc2)CC2(CCCC(COC(=O)NCCC(C)C)O2)O1` (stereo partly specified) registered a composite z-score of 1.22. For `C=CC[C@@H]1C=C[C@H](ON=C(C)CCN2CCc3nc(-c4ccccc4)c(-c4ccccc4)cc3C2)[C@@H](CO)O1` the value was 1.12.
